Test results as given in PubChem BioAssay (NCATS).
Values joined by “and” are separate entries in the source; they are usually repeats but may differ in a detail not shown here. Identical values can stand only once. Records with an inconclusive call do not appear. Active and inactive are the calls of the source. Unless noted, calls come from the whole dose curve.

Experiments:
[1] = target: Lysosomal acid glucosylceramidase (Homo sapiens) (UniProt P04062); test: Glucocerebrosidase-p2 (AID 348; in the data active = potency below about 10 µM; note: potency is the fitted concentration of half-maximal effect); settings: purified GBA, blue fluorogenic substrate, 40 min
In short: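 Normal human glucocerebrosidase (0.2 nM) with blue fluorogenic substrate (80 uM final) in citrate/phosphate pH 5.9 with 10mM sodium taurocholate, 0.01% tween-20; 40 min RT, NaOH/glycine stop; fluorescence Ex 365/Em 440; AC50 from a titration from 0.6 nM upwards.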

[2] = NFAT Signaling Pathway (AID 444; active = well fitted curve in either direction with a large enough effect, not every such curve was filed as active;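 note: carbachol stimulus at about its EC50 of 1 µM final; % is set by controls: 0 for no effect and ±100 for the full control effect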); settings: Jurkat NFAT-bla M1, carbachol, beta-lactamase ratio, 5 h; at 7.69 µM (top of the series)
In short: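 Jurkat cells carrying an NFAT-driven β-lactamase reporter and co-transfected muscarinic M1 receptor were treated with compound plus carbachol (1 uM final, an EC50 level) for 5 h at 37 °C. CCF4 loading followed for 1 h at RT; 460/530 nm ratio gave %activity.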

[3] = AP1 Signaling Pathway (AID 357; active = well fitted curve in either direction with a large enough effect, not every such curve was filed as active;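 note: ME-180 reporter cells stimulated with EGF at its EC50 level; % is set by controls: 0 for no effect and ±100 for the full control effect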); settings: ME-180 AP-1-bla reporter, EGF-induced, beta-lactamase ratio, 5 h
In short: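 Cells are seeded overnight, exposed to compound titrations and an EC50 level of EGF for 5 hours at 37 °C, then loaded with CCF4 dye for 2.5 hours. Beta-lactamase activity under the AP-1 element is read as a blue/green ratio.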

[4] = Cell Viability - BJ (AID 421); settings: BJ fibroblast viability, qHTS;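 note: potency is the fitted concentration of half-maximal effect; cells exposed to compound for 40 hours at 37 °C before readout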
In short: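 Cytotoxicity in human BJ foreskin fibroblasts is scored as loss of cellular ATP after a 40-hour exposure, measured by luciferase luminescence. Controls are DMSO and 100 uM tamoxifen.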

[5] = Cell Viability - Hek293 (AID 427;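 active = compounds whose dose-response curve shows a full or clear partial loss of cell viability, called from curve shape rather than a numeric limit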;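 note: potency is the fitted concentration of half-maximal effect; cells exposed to compound for 40 hours at 37 °C before reading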); settings: qHTS
In short: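 qHTS, human embryonic kidney (adenovirus-transformed) cells; 40 hr cpd, 37 °C; CellTiter-Glo ATP luminescence. Norm: DMSO = 0, 100 uM tamoxifen = 100% inhibition. Hill-fit AC50.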

[6] = Cell Viability - HepG2 (AID 433); settings: qHTS;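 note: potency is the fitted concentration of half-maximal effect; potency for ATP loss meaning cytotoxicity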
In short: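 Cytotoxicity read as ATP loss (CellTiter-Glo luminescence) after 40 hr compound exposure of HepG2, 1500 cells/well, 37 °C. AC50 by Hill equation; 0% set by DMSO, 100% inhibition by 100 uM tamoxifen.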

[7] = Cell Viability - MRC5 (AID 434); settings: MRC5 lung fibroblast viability, qHTS;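 note: potency is the fitted concentration of half-maximal effect; cells exposed to compound for 40 hours at 37 °C; potency reflects cytotoxicity seen as loss of intracellular ATP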
In short: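 Decrease in intracellular ATP, quantified by luciferase light output, reflects compound toxicity toward MRC5 cells exposed for 40 hr in complete culture medium. Concentration-response curves, scaled between DMSO and 100 uM tamoxifen, gave AC50 values.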

[8] = Cell Viability - SK-N-SH (AID 435); settings: SK-N-SH neuroblastoma cell viability qHTS; note: potency is the fitted concentration of half-maximal effect
In short: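 qHTS cytotoxicity: CellTiter-Glo ATP luminescence after 40 h compound exposure of human neuroblastoma SK-N-SH cells at 37 °C. AC50 derived by Hill-equation fitting, with DMSO as basal and 100 uM tamoxifen as full inhibition.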

[9] = Stat Signaling Pathway (AID 446; active = well fitted curve in either direction with a large enough effect, not every such curve was filed as active;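 note: ME-180 cervical cancer cells given 40 pM IL-6 alongside compound; SIE-controlled beta-lactamase reporter measured as 460/530 nm FRET emission ratio; % is set by controls: 0 for no effect and ±100 for the full control effect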); settings: ME-180 (cervical carcinoma) SIE beta-lactamase reporter, IL-6 stimulated, 5 h; series mostly up to 17.2 µM
In short: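 Emission at 460 and 530 nm (excitation 405 nm) reports SIE-controlled beta-lactamase in ME-180 cells. Cells received compound with 40 pM IL-6 for 5 hrs at 37 C; data scaled between 300 pM IL-6 and 125 nM JAK-inhibitor controls.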

[10] = target: Cytochrome P450 1A2 (Homo sapiens) (UniProt P05177); test: p450-cyp1a2 (AID 410); settings: recombinant CYP1A2, luciferin-ME demethylation, luminescence; series mostly up to 25.6 µM; note: potency is the fitted concentration of half-maximal effect
In short: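 20nM CYP1A2, 100uM Luciferin-ME (=Km), 100mM KPO4; cpd 10 min RT; +NADPH regen, 60 min RT; stop/detect 20 min; luminescence. Normalized to furafylline 57 uM = full inhibition.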

Cytochrome P450 1A2 (Homo sapiens), sequence (P05177 whole entry, looked up): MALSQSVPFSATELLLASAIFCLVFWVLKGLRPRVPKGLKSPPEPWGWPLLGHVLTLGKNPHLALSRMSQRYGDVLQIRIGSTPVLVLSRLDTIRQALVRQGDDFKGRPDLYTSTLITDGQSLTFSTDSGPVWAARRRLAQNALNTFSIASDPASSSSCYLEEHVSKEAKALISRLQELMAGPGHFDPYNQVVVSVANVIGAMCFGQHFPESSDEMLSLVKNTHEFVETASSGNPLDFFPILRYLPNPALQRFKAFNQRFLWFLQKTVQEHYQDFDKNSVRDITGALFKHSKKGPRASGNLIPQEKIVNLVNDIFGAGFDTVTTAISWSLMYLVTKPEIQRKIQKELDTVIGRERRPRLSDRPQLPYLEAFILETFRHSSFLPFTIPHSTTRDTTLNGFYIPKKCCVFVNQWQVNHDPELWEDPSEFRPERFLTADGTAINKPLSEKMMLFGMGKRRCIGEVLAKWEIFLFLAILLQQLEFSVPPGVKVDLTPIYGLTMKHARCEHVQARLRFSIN
Lysosomal acid glucosylceramidase (Homo sapiens), sequence (P04062 whole entry, looked up): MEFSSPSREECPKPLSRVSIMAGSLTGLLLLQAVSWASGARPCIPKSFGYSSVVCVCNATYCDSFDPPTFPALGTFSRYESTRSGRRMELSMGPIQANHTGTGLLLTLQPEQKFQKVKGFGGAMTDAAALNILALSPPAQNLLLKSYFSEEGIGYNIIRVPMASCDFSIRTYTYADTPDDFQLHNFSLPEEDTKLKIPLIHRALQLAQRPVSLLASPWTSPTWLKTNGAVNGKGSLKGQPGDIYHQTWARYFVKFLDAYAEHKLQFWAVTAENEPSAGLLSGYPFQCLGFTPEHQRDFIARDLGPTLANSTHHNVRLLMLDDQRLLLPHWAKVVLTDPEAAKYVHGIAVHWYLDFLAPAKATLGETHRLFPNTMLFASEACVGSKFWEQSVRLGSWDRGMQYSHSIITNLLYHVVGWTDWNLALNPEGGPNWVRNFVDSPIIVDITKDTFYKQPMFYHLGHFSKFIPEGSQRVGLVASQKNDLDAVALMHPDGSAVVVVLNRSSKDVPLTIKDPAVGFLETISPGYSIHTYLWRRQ

O=C(O)/C=C(\CC(=O)O)C(=O)O
inactive: Potency [1] > 11.4 µM | activity change, negative = inhibition [2] 26.4%

NC(N)=NCCCCN=C(N)N
inactive: activity change, negative = inhibition ([3]; at 17.2 µM (top of the series)) 10.4% | activity change, negative = inhibition ([3]; at 38 µM (top of the series)) -0.239%

CCCCCCCCCCCCCCCC[n+]1ccccc1
active: Potency [4] 55.8 µM | Potency [5] 54.4 µM | Potency [6] 32.8 µM | Potency [7] 29.8 µM | Potency [8] 28.7 µM

CC(NCCC(c1ccccc1)c1ccccc1)c1ccccc1 (stereo not drawn)
inactive: activity change, negative = inhibition ([3]; at 17.2 µM (top of the series) unless noted) 12.2% | outcome [9]

Cc1cc(C(C)(C)C)c(O)c(C(C)(C)C)c1
inactive: Potency [4] > 92 µM | Potency [5] > 92 µM | Potency [6] > 92 µM | Potency [7] > 92 µM | Potency [8] > 92 µM

C1=CC2C3C=CC(C3)C2C1 (stereo not drawn)
inactive: Potency [4] > 92 µM | Potency [5] > 92 µM | Potency [6] > 92 µM | Potency [7] > 92 µM | Potency [8] > 92 µM

C[C@@H](C1=C(CCN(C)C)Cc2ccccc21)c1ccccn1
active: Potency [10] 20 µM

Cc1ccc(O)cc1
inactive: Potency [4] > 92 µM | Potency [5] > 92 µM | Potency [6] > 92 µM | Potency [7] > 92 µM | Potency [8] > 92 µM

CC(C)C(C)(C)C(C)(C)C(C)(C)S
inactive: Potency [4] > 92 µM | Potency [5] > 92 µM | Potency [6] > 92 µM | Potency [7] > 92 µM | Potency [8] > 92 µM

CC(C)(c1ccc(O)cc1)c1ccc(O)cc1
inactive: Potency [4] > 92 µM | Potency [5] > 92 µM | Potency [6] > 92 µM | Potency [7] > 92 µM | Potency [8] > 92 µM

O=C(NO)c1ccccc1
inactive: Potency [4] > 92 µM | Potency [5] > 92 µM | Potency [6] > 92 µM | Potency [7] > 92 µM | Potency [8] > 92 µM

Nc1c2ccccc2nc2ccccc12
active: Potency [7] 38.2 µM | Potency [8] 40.5 µM

O=C(c1ccccc1)c1ccccc1
inactive: Potency [4] > 92 µM | Potency [5] > 92 µM | Potency [6] > 92 µM | Potency [7] > 92 µM | Potency [8] > 92 µM

Cn1cnc2c(NCc3ccccc3)nc(NCCO)nc21
inactive: outcome [9]
active: Potency [10] 7.94 µM and 5.01 µM

OCc1c[nH]c2ccccc12
inactive: Potency [4] > 92 µM | Potency [5] > 92 µM | Potency [6] > 92 µM | Potency [7] > 92 µM | Potency [8] > 92 µM

CC(C)N(CCC(=O)c1ccc2ccccc2c1)Cc1ccccc1
active: Potency [10] 3.98 µM and 2.51 µM

Brc1ccccc1-c1ccccc1
inactive: Potency [4] > 92 µM | Potency [5] > 92 µM | Potency [6] > 92 µM | Potency [7] > 92 µM | Potency [8] > 92 µM

CC(C)(C)c1ccc(O)c(O)c1
inactive: Potency [4] > 92 µM | Potency [6] > 92 µM | Potency [7] > 92 µM
active: Potency [8] 54.4 µM

CCCC(=O)c1cc(O)c(O)cc1O
inactive: Potency [4] > 92 µM | Potency [5] > 92 µM | Potency [6] > 92 µM | Potency [7] > 92 µM

Nc1ccc(O)cc1
active: Potency [4] 62.8 µM | Potency [5] 47.3 µM | Potency [7] 53.3 µM | Potency [8] 43 µM

Oc1ccccc1
inactive: Potency [4] > 92 µM | Potency [5] > 92 µM | Potency [6] > 92 µM | Potency [7] > 92 µM | Potency [8] > 92 µM

c1ccc2occc2c1
inactive: Potency [4] > 92 µM | Potency [5] > 92 µM | Potency [6] > 92 µM | Potency [7] > 92 µM | Potency [8] > 92 µM

CCCCC(CC)COC(=O)c1ccccc1C(=O)O (stereo not drawn)
inactive: Potency [4] > 92 µM | Potency [5] > 92 µM | Potency [6] > 92 µM | Potency [7] > 92 µM | Potency [8] > 92 µM

O=C(Oc1ccccc1)c1ccccc1O
inactive: Potency [4] > 92 µM | Potency [5] > 92 µM | Potency [6] > 92 µM | Potency [7] > 92 µM | Potency [8] > 92 µM

CC(=O)OC/C=C(C)/C=C/C=C(C)/C=C/C1=C(C)CCCC1(C)C
inactive: Potency [4] > 92 µM | Potency [5] > 92 µM | Potency [6] > 92 µM | Potency [7] > 92 µM

Nc1cccc2c(N)cccc12
inactive: Potency [4] > 92 µM | Potency [5] > 92 µM | Potency [6] > 92 µM | Potency [7] > 92 µM | Potency [8] > 92 µM

COc1cc(C=O)ccc1O
inactive: Potency [4] > 92 µM | Potency [5] > 92 µM | Potency [6] > 92 µM | Potency [7] > 92 µM | Potency [8] > 92 µM
